Experimental data taken from PubChem BioAssay (NCI).
This is part of a sample that, as a whole, favours compounds with a hit. Of some 83,000 tested, about 20% had one in any assay.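 A percent growth of 40 corresponds to 60% growth inhibition; 0 means no net growth; -100 means all cells died. Active threshold: below 10.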 Unmarked numbers belong to inactive results. The source made the active and inactive calls.

How the values were obtained:
Experiment in all cases: NCI-60 one-dose screen, 48 h (100 = growth as untreated, 0 = no growth, -100 = all killed)
Conditions in all cases: 10 µM unless noted
SK-MEL-2 melanoma = system: SK-MEL-2 melanoma
EKVX NSCLC = system: EKVX NSCLC
SN12C renal = system: SN12C renal
UO-31 renal = system: UO-31 renal
TK-10 renal = system: TK-10 renal
ACHN renal = system: ACHN renal
CAKI-1 renal = system: CAKI-1 renal
A498 renal = system: A498 renal
CCRF-CEM leukemia = system: CCRF-CEM leukemia
MOLT-4 leukemia = system: MOLT-4 leukemia
SR leukemia = system: SR leukemia
OVCAR-8 ovarian = system: OVCAR-8 ovarian
OVCAR-5 ovarian = system: OVCAR-5 ovarian
OVCAR-4 ovarian = system: OVCAR-4 ovarian
SK-OV-3 ovarian = system: SK-OV-3 ovarian
IGROV1 ovarian = system: IGROV1 ovarian
OVCAR-3 ovarian = system: OVCAR-3 ovarian
HS 578T breast = system: HS 578T breast
NCI/ADR-RES ovarian = system: NCI/ADR-RES ovarian

SMILES	growth (SK-MEL-2 melanoma)	growth (EKVX NSCLC)	growth (SN12C renal)	growth (UO-31 renal)	growth (TK-10 renal)	growth (ACHN renal)	growth (CAKI-1 renal)	growth (A498 renal)	growth (CCRF-CEM leukemia)	growth (MOLT-4 leukemia)	growth (SR leukemia)	growth (OVCAR-8 ovarian)	growth (OVCAR-5 ovarian)	growth (OVCAR-4 ovarian)	growth (SK-OV-3 ovarian)	growth (IGROV1 ovarian)	growth (OVCAR-3 ovarian)	growth (HS 578T breast)	growth (NCI/ADR-RES ovarian)
O=c1c2cc(F)ccc2sc2c(N3CCNCC3)nc3ccc(F)cc3c12	90.5%	66.4%	54.2%	31.8%	26.6%	-41.6% (active)	-96.9% (active)	45.5%	-12.1% (active)	-36.5% (active)	-46.3% (active)	3.1% (active)	60.3%	-63.8% (active)	84%	36.3%	-84.1% (active)	46.6%	4.72% (active)
N#C/C(=C\c1ccc(F)cc1)n1nc2cccc(F)c2n1	58.7%	71.1%	76.2%	41%	60.7%	42.9%	24.8%	11.7%	25.6%	52.3%	13.7%	81.2%	79.7%	34%	74.9%	73.1%	-3.76% (active)	27.6%	8.9% (active)
COc1ccc(C2NC(=O)C(C#N)c3c2sc2c(F)cccc32)c(OC)c1 (centres undefined)	65.1%	79.8%	73.8%	34%	90.1%	37.5%	21.4%	25.2%	71.9%	71.4%	13.9%	62.3%	98.9%	53.7%	50.8%	52.7%	13.8%	21.4%	16.7%
NCCCNc1nc2ccccc2c2c(=O)c3cc(OC(F)(F)F)ccc3sc12	89.3%	67.9%	41.3%	33.8%	64.7%	-22.8% (active)	-72.7% (active)	21.4%	-2.58% (active)	-39.5% (active)	-31.1% (active)	-0.0816% (active)	76%	-58.3% (active)	89.9%	35.4%	-73.3% (active)	1.28% (active)	-29% (active)
COc1ccc2sc3c(NCCCNCCO)nc4ccccc4c3c(=O)c2c1	102%	67.2%	62%	46.4%	75%	57.7%	44%	38.1%	2.35% (active)	16.4%	-46.9% (active)	54.6%	84.2%	4.38% (active)	85.7%	45.9%	0.904% (active)	53%	63.8%
Cc1cc(C)c(-c2c(N)cc(Br)cc2Br)c(N)c1	44.1%	65.9%	68.7%	61.5%	72%	75.1%	50.3%	70.9%	26.4%	34.4%	24.9%	83.8%	84.9%	74.3%	31.7%	63.9%	65%	66.4%	54.5%
CCCC1CCC(O)(C(C)(O)C(=O)NC2C(=O)N3NCCCC3C(=O)N(O)C(C)C(=O)N3NCCCC3C(=O)N3NCC(O)CC3C(=O)NC(C)C(=O)OC2C(C)C)OC1CC (centres undefined)	-43.7% (active)	-63.4% (active)	-67.9% (active)	0.226% (active)	-85.3% (active)	-68.1% (active)	-82.6% (active)	-95.5% (active)	-84.5% (active)	-82.7% (active)	-87.6% (active)	-71.8% (active)	-98.4% (active)	-81% (active)	-96.3% (active)	-40% (active)	-89.9% (active)	-78.1% (active)	-76.7% (active)
Cn1cc(-c2cc3ncnc(Nc4ccc(CC(=O)Nc5cc(C(C)(C)C)nn5C)cc4)c3s2)cn1	22.3%	84.6%	26.4%	28.8%	56.5%	25.9%	19.3%	-7.97% (active)	13.7%	16.7%	8.15% (active)	35.9%	102%	28.1%	29.3%	28.9%	61.4%	32.3%	101%
COc1ccc2nc(NC(=O)c3cccnc3Nc3ccc(S(N)(=O)=O)cc3)sc2c1	103%	92%	110%	126%	99%	90%	76.1%	93.5%	59.3%	63.3%	59.6%	97.1%	102%	81.7%	116%	134%	98.9%	96.7%	104%
c1ccc2c(c1)Nc1ccncc1S2	119%	73.1%	97.6%	78.5%	109%	94.2%	61.2%	80.7%	117%	142%	200%	101%	89.5%	93.1%	112%	99.4%	119%	102%	107%
COc1ccc(CNC(=O)[C@H](O)[C@@H](N)Cc2ccccc2)cc1	123%	99.8%	97.5%	92%	102%	107%	90.7%	90.8%	102%	107%	93.4%	108%	98%	104%	110%	109%	119%	102%	109%
CCN(CC)CCNc1nc2ccccc2c2c(=O)c3cc(Cl)ccc3sc12	89%	74.9%	66.7%	43.7%	80.1%	47.6%	22.6%	-7.91% (active)	7.05% (active)	25.1%	-2.52% (active)	64.4%	81.6%	46.5%	54%	56.1%	51.3%	67.6%	27.1%
O=c1c2cc(C(F)(F)F)ccc2sc2c(NCCCNCCO)nc3ccccc3c12	84.7%	67.3%	36.1%	23.2%	-0.0148% (active)	2.14% (active)	-67.2% (active)	21.8%	-12.5% (active)	-50.1% (active)	-39.4% (active)	-3.45% (active)	64.8%	-41.6% (active)	74.9%	15%	-73.8% (active)	-9.58% (active)	1.68% (active)
O=C1/C(=C/c2ccccc2[N+](=O)[O-])Oc2ccc(O)c(O)c21	43.1%	63.9%	31.1%	28.7%	80.4%	17.7%	15.1%	65.7%	8.79% (active)	18.1%	36.1%	25.5%	48.8%	47.9%	93.1%	48.5%	35.1%	21.1%	37.6%
COc1ccccc1/C=C1\Oc2cc(OCCN3CCC(Cc4ccccc4)CC3)ccc2C1=O	116%	86%	88.8%	65.5%	94.5%	105%	82.5%	47.7%	70.7%	72.2%	5.96% (active)	81.2%	89.3%	93.2%	106%	82.6%	98%	82.8%	89.2%
Cc1c(C(=O)NCCN2CCOCC2)cn2ncnc(Oc3ccc(NC(=O)Nc4ccc(Cl)c(C(F)(F)F)c4)cc3)c12	-20.8% (active)	25.2%	21.2%	52.7%	32.2%	13.6%	30.3%	-5.16% (active)	9.09% (active)	-3.35% (active)	1.03% (active)	33%	53.3%	31.7%	30.6%	39.3%	16%	-23.8% (active)	82.1%
